# From PubChem
# KB-V1 cytotox – kills drug-selected multidrug resistant KB-V1 cells. 3.4% of 400,000 active. Potency, µM (titrated, usually from 46.1 µM), hits mostly cytotoxic. KB-V1 MDR cells viability, CellTiter-Glo, 72 h. AID 1347076; further: nearly all actives have a fitted effect of over 60% in size
#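 Luminescent ATP read-out (CellTiter-Glo, 10 min) measures survival of drug-selected KB-V1 MDR cells after 72 h, 37 degrees C compound exposure. Medium: phenol-red-free DMEM, 10% FBS. Values from fitted concentration-response curves.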
# HT1080 IDH1KD tx – kills HT-1080 cells with IDH1 knockdown; HT-1080 IDH1 knockdown viability, ATP luminescence, 48 h; Potency, µM (series often up to 46.1 µM), without a hit: top-dose activity, negative = toxicity, most hits filed as cytotoxic; 2% of 360,000 active; AID 686971;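 further: 0% = DMSO wells and -100% = cell-free medium wells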
#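 Luminescent ATP read-out (CellTiter-Glo, 10 min at room temperature) after 48 h compound exposure at 37 °C gave viability of IDH1-knockdown HT-1080 cells. Activity was normalised to DMSO and cell-free wells, then fitted as concentration-response curves.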
# TDP1 cell noCPT – qHTS for Inhibitors of human tyrosyl-DNA phosphodiesterase 1 (TDP1): qHTS in cells in absence of CPT. 15% of 420,000 active. DT40 Tdp1-/- hTDP1 cells, no CPT, ATP luminescence, 48 h. Potency, µM (titrated, usually from 46.2 µM), inactives show at the top dose activity change, negative = growth inhibition, usual class: inhibitors; further: nearly all actives have a fitted effect of over 55% in size
#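 Compound effects on proliferation are scored in DT40 Tdp1-/-;hTDP1 cells in the absence of CPT. ATP levels (CellTiter-Glo luminescence) are recorded after a ≥48 hr, 37 °C incubation.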
# HT1080-NT tox – kills 2HG-producing HT-1080-NT fibrosarcoma cells. AID 686970. 1.6% of 360,000 active. HT-1080-NT fibrosarcoma viability, CellTiter-Glo ATP luminescence, 48 h. Potency, µM (top dose mostly 46.1 µM), without a hit: at the top dose activity, negative = less viability, most hits filed as cytotoxic;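 further: NT is the 2HG producing partner of a matched IDH1 knockdown line; 0% = DMSO-treated cells and -100% = media-only wells without cells; nearly all actives have a fitted effect of over 55% in size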
#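 Fibrosarcoma NT cells, 750 per well in 5% FBS RPMI, were exposed to compound for 48 hours. Viability: CellTiter-Glo luminescence.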
# KB-3-1 cytotox – KB-3-1 parental cell cytotoxicity. 1.4% of 400,000 active. Potency, µM (series often up to 46.1 µM), most hits filed as cytotoxic. KB-3-1 viability, CellTiter-Glo ATP luminescence, 72 h; further: nearly all actives have a fitted effect of over 60% in size
#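 KB-3-1 cells, DMEM (no phenol red) + 10% FBS; compound by pin transfer, 72 h, 37 °C. Readout: CellTiter-Glo luminescence after 10 min. Data normalized, curve-fitted.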
# DT40 TDP1 CPT – growth inhibition of DT40 Tdp1-/-;hTDP1 cells with camptothecin (screen for TDP1 inhibitors); chicken DT40 Tdp1-/-;hTDP1 cells + 20 nM CPT, ATP luminescence, 48 h; Potency, µM (series often up to 46.2 µM), for the others: top-dose activity change, negative = growth inhibition, most hits filed as inhibitors; 12% of 420,000 active; further: nearly all actives have a fitted effect of over 55% in size
#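 Chicken DT40 Tdp1-/- cells complemented with human TDP1, 400 cells/well, exposed to compounds plus 20 nM camptothecin for at least 48 h at 37 C; viability read as ATP content by CellTiter-Glo luminescence.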
# * hit, by the source's call; i = inactive; u = inconclusive; x = no result shown. A selection: hits, their analogues and other compounds. The true share with any hit is near 19%. The call rests on the fitted dose curve; in most records, active means well fitted curve in the direction sought with a large enough effect; inconclusive means small, poorly fitted or top-dose-only effect, or another doubt; inactive means no such curve, though single readings can be large; an effect the other way counts as inactive or inconclusive. Unless noted, on the % scale 0 is the no-effect control and ±100 the full control effect; potency means the concentration at half of the fitted maximal effect.
SMILES,KB-V1 cytotox,HT1080 IDH1KD tx,TDP1 cell noCPT,HT1080-NT tox,KB-3-1 cytotox,DT40 TDP1 CPT
COc1ccc(OC)c(N2C(=O)c3ccccc3C2c2nnnn2-c2ccc3c(c2)OCCO3)c1 (configuration not stated),u,3.3%,u,3.6%,i,u
CCc1ccc(NC(=O)Cn2cnc3nc4c(cc3c2=O)CCCC4)cc1,i,x,u,x,i,-27.6%
COc1ccc(NC(=O)c2c(NCc3ccc(C)o3)sc3c2CCCCC3)c(OC)c1,i,x,18.4µM*,x,i,9.2µM*
Cc1ccc(-c2nn3c(=O)cc(CN4CCN(C(=O)/C=C/c5ccccc5)CC4)nc3s2)cc1,i,x,-15.0%,x,i,-12.1%
CC12CCC(=O)N1C(C(=O)N1CCN(c3ccc(C(F)(F)F)cc3[N+](=O)[O-])CC1)CS2 (configuration not stated),u,14.1%,25.9µM*,-1.0%,i,20.6µM*
CCOc1cc(OCC)cc(C(=O)Nc2cccc(-c3nc4ccccc4[nH]3)c2)c1,u,x,6.51µM*,x,i,10.3µM*
CC1CCCC(NC(=O)Cn2c(Cl)nc3c2c(=O)n(C)c(=O)n3C)C1C (configuration not stated),i,-0.2%,20.6µM*,-9.2%,i,u
Cc1cccc(C)c1NC(=O)CNC(=O)c1ccc2c(c1)NC(=O)CS2,u,-1.4%,6.4%,-5.1%,i,7.9%
Cc1cccc(-n2nc(C)c(C(=O)Nc3cc(C)ccc3C)c2-n2cccc2)c1,i,x,u,x,i,u
CC(=O)c1ccc(NC(=S)NC(=O)/C=C/c2ccc(F)cc2)cc1,i,18.3%,u,10.0%,i,-4.7%
O=C(NCCCN1CCOCC1)c1ccc(S(=O)(=O)Nc2cccc(C(F)(F)F)c2)cc1,i,-11.0%,u,-14.6%,i,-22.6%
C=CCn1c(COc2ccccc2)nnc1SCC(=O)N/N=C/c1cc(Cl)ccc1O,u,-21.2%,u,u,i,u
CCS(=O)(=O)N1CCN=C1SCc1ccc(F)cc1,u,8.8%,4.9%,-0.1%,i,2.7%
O=C(NCc1nnnn1-c1ccc(F)cc1)c1cc2ccccc2o1,i,-0.1%,-0.4%,0.7%,i,-14.7%
CCCc1ccc(OCc2ccc(C(=O)N3CCCC3)o2)cc1,i,-28.5%,20.6µM*,u,i,u
Cc1ccc(CCNC(=O)CN2C(=O)COc3ccc(S(=O)(=O)N4CCCCC4)cc32)cc1,i,-15.2%,-25.0%,-4.2%,i,u
O=C1OC(CN2CCOCC2)CN1N=Cc1ccc([N+](=O)[O-])o1 (configuration not stated),u,u,u,-25.6%,i,14.6µM*
COc1ccc(S(=O)(=O)Nc2ccc3c(c2)C(=O)N([C@H](C)CO)C[C@H](C)[C@@H](CN(C)S(=O)(=O)c2ccccc2)O3)cc1,i,-3.4%,u,0.3%,i,20.6µM*
COC(=O)NCC(c1cccnc1)N1CCN(c2ccc(F)cc2)CC1 (configuration not stated),i,x,-15.8%,x,i,-12.4%
CCc1ccc(-c2nn(CC(=O)NC3CCCCC3)c3c2cnc2ccc(F)cc23)cc1,i,x,10.5%,x,i,-11.6%
COc1ccc(S(=O)(=O)N2CCN(CCOc3ccc(Br)cc3)CC2)cc1OC,i,u,14.6µM*,-18.2%,u,u
CC(C)(C)c1ccc(C(=O)NCC(c2cccnc2)N2CCc3ccccc3C2)cc1 (configuration not stated),i,x,1.84µM*,x,i,2.31µM*
Cn1nccc1C(=O)N/N=C/c1c(O)ccc2ccccc12,u,u,3.26µM*,u,7.31µM*,4.61µM*
CC(C)(C)C1CCC(C(=O)OCC(=O)N2CCN(C(=O)c3ccco3)CC2)CC1 (configuration not stated),i,-2.9%,-25.7%,-8.0%,u,u
Cn1c(N2CCOCC2)c(/C=N/OC(=O)c2ccc(F)cc2)c2ccccc21,u,3.16µM*,2.91µM*,2.82µM*,4.11µM*,3.66µM*
SMILES,KB-V1 cytotox,HT1080 IDH1KD tx,TDP1 cell noCPT,HT1080-NT tox,KB-3-1 cytotox,DT40 TDP1 CPT
Cc1ccc2nc(-c3ccccn3)c(NC3CCCC3)n2c1,i,u,0.326µM*,u,i,1.3µM*
O=C(Nc1ccc(Oc2ccccc2)cc1)C1CCN(S(=O)(=O)c2ccccc2)CC1,6.51µM*,x,9.2µM*,x,u,u
COCCCn1c(=O)c2ccccc2n(CC(=O)Nc2ccc3c(c2)OCCO3)c1=O,i,18.5%,-0.5%,14.9%,i,3.3%
COc1ccc(NC(=O)c2c(NCc3ccc(C)o3)sc3c2CCC(C)C3)c(OC)c1 (configuration not stated),i,x,u,x,i,20.6µM*
CC1Cc2ccccc2N1C(=O)COC(=O)c1ccc([N+](=O)[O-])o1 (configuration not stated),u,-0.8%,-14.6%,9.8%,i,u
Cc1ccc2oc(=O)c3cnn(CC(=O)N(C)c4ccc(F)cc4)c3c2c1,i,x,-3.8%,x,i,-0.4%
CCOC(=O)C1CCCN(c2c(C(=O)c3ccc(OCC)cc3)cnc3ccccc23)C1 (configuration not stated),i,x,u,x,i,18.4µM*
c1ccc(COc2ccccc2CNC23CC4CC(CC(C4)C2)C3)cc1,u,16.4µM*,14.6µM*,13µM*,u,18.4µM*
COc1ccc(N=C2C(=S)N(c3ccc(OC)cc3)C(=NS(=O)(=O)c3ccccc3)N2c2ccccc2)cc1,u,11.3%,1.46µM*,-3.2%,i,1.46µM*
OCC1OC(c2ccc(O)cc2O)C(O)C1O (configuration not stated),i,6.2%,-4.4%,20.2%,i,-6.3%
NS(=O)(=O)c1ccc(N2CCN(CCOc3ccc(Cl)cc3)CC2)nc1,i,-1.6%,14.6µM*,u,u,u
COc1ccccc1CNC(=O)CSc1ncc2c(n1)-c1ccccc1N(Cc1ccc(C)cc1)S2(=O)=O,i,x,11.6µM*,x,i,u
COc1ccccc1OCCNC(=O)c1ccc(S(=O)(=O)N(C)C)cc1,i,21.6%,-5.2%,0.5%,i,-20.7%
CC1=CC(=Nc2c(C)n(C)n(-c3ccccc3)c2=O)C=C(C)C1=O,i,u,20.6µM*,-1.6%,i,u
NC(=O)CSc1nc2c(c(=O)n1-c1ccccc1)C1(CCCCC1)Cc1ccccc1-2,u,13µM*,u,u,u,u
